{"source": "PubChem BioAssay AID2796", "about": "(The Scripps Research Institute Molecular Screening Center, 2010)", "note": "The whole screen tested about 320,000 compounds, of which about 8,000 (2.5%) were called active. The list comes from a sample in which actives are over-represented; it also holds similar structures and randomly drawn compounds. A number with no mark means an inactive call. No stated cut-off is given here; in the data, active means activation above about 47%; inactive means the rest."}
{"biological_target": "Aryl hydrocarbon receptor (Homo sapiens) (UniProt P35869)", "sequence (P35869 whole entry, looked up)": "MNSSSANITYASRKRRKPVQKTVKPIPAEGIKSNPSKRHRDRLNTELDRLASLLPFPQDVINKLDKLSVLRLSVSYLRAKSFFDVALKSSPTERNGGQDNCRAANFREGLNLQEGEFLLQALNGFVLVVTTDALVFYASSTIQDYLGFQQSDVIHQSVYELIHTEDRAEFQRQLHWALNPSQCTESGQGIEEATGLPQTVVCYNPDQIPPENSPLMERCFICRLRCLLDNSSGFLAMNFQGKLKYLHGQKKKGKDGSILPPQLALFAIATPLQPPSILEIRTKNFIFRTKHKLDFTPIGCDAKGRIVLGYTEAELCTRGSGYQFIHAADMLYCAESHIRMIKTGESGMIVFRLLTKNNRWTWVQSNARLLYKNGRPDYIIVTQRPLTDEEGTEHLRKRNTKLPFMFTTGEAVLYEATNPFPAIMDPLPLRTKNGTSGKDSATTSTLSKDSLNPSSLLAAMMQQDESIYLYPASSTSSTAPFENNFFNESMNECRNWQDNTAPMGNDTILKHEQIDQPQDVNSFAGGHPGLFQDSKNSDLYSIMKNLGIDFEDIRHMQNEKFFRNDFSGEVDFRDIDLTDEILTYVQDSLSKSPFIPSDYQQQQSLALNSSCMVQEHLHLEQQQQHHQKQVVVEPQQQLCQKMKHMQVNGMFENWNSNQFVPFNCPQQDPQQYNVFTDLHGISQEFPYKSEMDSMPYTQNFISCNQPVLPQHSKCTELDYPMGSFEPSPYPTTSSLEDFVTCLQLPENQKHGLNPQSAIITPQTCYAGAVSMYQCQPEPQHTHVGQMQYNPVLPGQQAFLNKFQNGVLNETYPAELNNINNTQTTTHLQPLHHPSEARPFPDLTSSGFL", "test": "AHR activators, primary screen, cell-based, luminescence, luciferase reporter, human (AID 2796);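 further: 0% = vehicle wells and 100% = reference agonist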", "settings": "AHR-responsive luciferase reporter cells, at 5 µM, stronger effect = higher value"}
{"smiles": "O=C1CC2(CCCC2)C(=O)N1CN1CCN(S(=O)(=O)c2ccc(F)cc2F)CC1", "activation": "1.21%"}
{"smiles": "O=C(NNC(=S)Nc1ccc(Br)cc1Cl)c1ccco1", "activation": "2.47%"}
{"smiles": "COc1cc(/C=C/C(=O)Nc2ccc(OC)c(S(=O)(=O)N3CCOCC3)c2)ccc1OCC#N", "activation": "-0.9%"}
{"smiles": "Cc1c(-c2ccccc2)n[nH]c1C(=O)N=Nc1c(O)[nH]c2ccccc12", "activation": "-6.16%"}
{"smiles": "COc1cc(NC(=O)Nc2ccc(C)cc2)cc([N+](=O)[O-])c1", "activation": "61.8% (active)"}
{"smiles": "N#Cc1ccccc1NC(=O)c1cccc(COc2ccc(Cl)cc2Cl)c1", "activation": "-4.79%"}
{"smiles": "CCOC(=O)c1[nH]c2ccc(OC)cc2c1NC(=O)CCN1CCN(Cc2ccccc2)CC1", "activation": "4.33%"}
{"smiles": "CCCCC(=O)Nc1nc(C)c(-c2csc(Nc3ccc(Cl)cc3)n2)s1", "activation": "49.2% (active)"}
{"smiles": "C=CCC[C@@H](Cc1ccc(F)cc1)C(=O)O[C@H](CNC(=O)[C@H](CC=C)CC(=O)N(CCO)Cc1ccccc1)c1ccccc1", "activation": "-0.27%"}
{"smiles": "COc1cc2ccccc2cc1C(=O)Nc1ccncc1", "activation": "5.1%"}
{"smiles": "CCOC(=O)c1ccc(-c2ccc(C(=O)Nc3cccnc3)o2)cc1", "activation": "48.9% (active)"}
{"smiles": "COc1ccc(COCCN2CCN(S(=O)(=O)c3ccccc3)CCC2=O)cc1", "activation": "2.49%"}
{"smiles": "CCc1ccc(CNC(=O)CCc2nc(-c3cccs3)no2)cc1", "activation": "4.73%"}
{"smiles": "CCCCSc1nc2ccccc2[nH]1", "activation": "1.07%"}
{"smiles": "COc1cccc(CNC(=O)CCN2C(=S)NC(C)(C)CC2C)c1", "note": "(configuration not stated)", "activation": "3.02%"}
{"smiles": "CC(C)CNC(=O)COC(=O)c1ccccc1OCC(=O)Nc1ccc(Br)cc1", "activation": "-3.8%"}
{"smiles": "O=C(COc1ccccc1F)NNC(=O)c1cc(Br)ccc1Cl", "activation": "4.62%"}
{"smiles": "CC1CN(c2nc(-c3ccccc3)nnc2-c2ccccc2)CC(C)O1", "note": "(configuration not stated)", "activation": "10.3%"}
{"smiles": "COc1cc(C=NNC(=O)c2cccnc2)ccc1OC(=O)c1ccccc1F", "activation": "7.39%"}
{"smiles": "COc1ccccc1CCNS(=O)(=O)c1cc2c3c(c1)C(C)C(=O)N3CCC2", "note": "(configuration not stated)", "activation": "4.39%"}
{"smiles": "COc1ccccc1N=Cc1c(O)c2ccccc2oc1=O", "activation": "4.13%"}
{"smiles": "CCOC(=O)c1cccc(NC(=O)C2CCN(c3ncnc4c3nc3n4CCCCC3)CC2)c1", "activation": "2.44%"}
{"smiles": "CCOC(=O)C1CCN(S(=O)(=O)c2c(C)noc2C)CC1", "activation": "-0.3%"}
{"smiles": "CCN(CC(=O)Nc1ccccc1C(F)(F)F)C(=O)C1CCN(C(=O)Nc2ccccc2)CC1", "activation": "0.13%"}
{"smiles": "Cc1ccc(NC(=O)CSCC(=O)Nc2sccc2C#N)cc1", "activation": "25.5%"}
{"smiles": "COc1cc(/C=N/N=C(\\N)c2nonc2N)cc(OC)c1OC", "activation": "91.3% (active)"}
{"smiles": "O=C(/C=C/Sc1ncn[nH]1)c1ccc(Cl)cc1", "activation": "0.35%"}
{"smiles": "CC(OC(=O)CCCc1c[nH]c2ccccc12)C(=O)Nc1ccc(S(N)(=O)=O)cc1", "note": "(configuration not stated)", "activation": "0.81%"}
{"smiles": "COc1ccc(NC(=O)CNc2cc(S(=O)(=O)N3CCOCC3)ccc2N2CCOCC2)c(OC)c1", "activation": "-1.67%"}
{"smiles": "COc1ccc(CCNC(=O)COC(=O)c2ncc(Cl)c(Cl)c2Cl)cc1OC", "activation": "-0.83%"}
{"smiles": "Cc1nc(SCC(=O)N2CCc3ccccc3C2)c2c(C)c(C)sc2n1", "activation": "3.83%"}
{"smiles": "C=CCN1C2CCCC1CC(NC(=S)Nc1cccc(OC)c1)C2", "note": "(configuration not stated)", "activation": "-0.24%"}
{"smiles": "O=C(OCC(=O)N1CCCCC1)c1ccc(OC(F)(F)F)cc1", "activation": "0.31%"}
{"smiles": "CCC(=O)Nc1ccc2nn(-c3ccc(F)cc3)nc2c1", "activation": "31.9%"}
{"smiles": "COc1ccccc1Oc1ccc(N/C=C2/CCCC2=O)cc1", "activation": "0.2%"}
{"smiles": "O=C(NCc1cccc(Cl)c1)C1CCC(=O)N(C2CC2)C1", "note": "(configuration not stated)", "activation": "7.52%"}
{"smiles": "N#Cc1cc([N+](=O)[O-])ccc1NC(=O)COC(=O)c1cnccn1", "activation": "10.8%"}
{"smiles": "O=C(Nc1ccc(F)cc1)c1cc2c(s1)CCCC2", "activation": "55.3% (active)"}
{"smiles": "NS(=O)(=O)c1ccc(-c2ccc(/C=C3\\SC(=O)NC3=O)o2)cc1", "activation": "125% (active)"}
{"smiles": "Cc1nc(NC(=O)c2cccc(Cl)c2)sc1-c1csc(Nc2cccc(Cl)c2)n1", "activation": "85.8% (active)"}
{"smiles": "Cc1ccc(C(=O)OCC(=O)N2CC(C)CC(C)C2)cc1S(=O)(=O)N1CCCCC1", "note": "(configuration not stated)", "activation": "0.38%"}
{"smiles": "O=C(CCCN1CCc2[nH]c3ccc(F)cc3c2C1)c1ccc(F)cc1", "activation": "2.64%"}
{"smiles": "CN1C(=O)/C(=C\\c2ccc(-c3ccccc3)o2)SC1=S", "activation": "6.56%"}
{"smiles": "CCCCC/C=C/C1=CC(=O)C[C@H](c2ccc(Cl)cc2)C1", "activation": "0.78%"}
{"smiles": "COn1c(-c2ccc(Cl)cc2Cl)nc2ncccc21", "activation": "2.64%"}
{"smiles": "Cc1cccc2cc(C#N)c(N3CCCC3)nc12", "activation": "51.3% (active)"}
{"smiles": "O=C(c1ccc(N2CCOCC2)c([N+](=O)[O-])c1)N1CCN(S(=O)(=O)c2cccs2)CC1", "activation": "-4.2%"}
{"smiles": "Cc1nc(NC(=O)CN(C)S(=O)(=O)c2ccc(Cl)cc2)sc1C", "activation": "5.19%"}
{"smiles": "Cn1ccnc1-c1nnn(-c2ccc(F)cc2)n1", "activation": "-1.09%"}
{"smiles": "COc1ccc(CN2CCC(n3nccc3NC(=O)CCCc3ccccc3)CC2)cc1C", "activation": "-8.72%"}
{"smiles": "COc1ccc(C(=O)N(C)CC(O)c2ccccc2)cc1OC1CCN(C(C)=O)CC1", "note": "(configuration not stated)", "activation": "2.56%"}
{"smiles": "CCN(CC)c1ccc(C(=O)N/N=C/c2ccc(N3CCOCC3)cc2)cc1", "activation": "19%"}
{"smiles": "CSc1ccc(/C=N/NC(=O)c2cccc(Cl)c2)cc1", "activation": "13.9%"}
{"smiles": "Cc1nonc1NC(=O)c1oc2ccccc2c1C", "activation": "12.5%"}
{"smiles": "N#Cc1c(N2CCCCC2)nc(N)c2c(N)nc(SCC(=O)O)cc12", "activation": "6.26%"}
{"smiles": "CSc1ncnc2sc(C)c(C)c12", "activation": "1.25%"}
{"smiles": "O=C(Nc1ccccc1)c1cc2ccccc2[nH]1", "activation": "160% (active)"}
{"smiles": "CSc1ncccc1C(=O)NCC(c1ccco1)N1CCCCC1", "note": "(configuration not stated)", "activation": "0.96%"}
{"smiles": "CC1(C)C2CCC13CS(=O)(=O)NC3C2", "note": "(configuration not stated)", "activation": "1.31%"}
{"smiles": "CCCCOc1ccc(C(=O)NCC(=O)OCC(=O)N2CCN(S(=O)(=O)c3ccc(C)cc3C)CC2)cc1", "activation": "0.36%"}
{"smiles": "COc1ccc(CNC(=O)COC(=O)C(CCSC)N2C(=O)c3ccccc3C2=O)cc1", "note": "(configuration not stated)", "activation": "-0.44%"}
{"smiles": "CC(=O)O[C@H]1CC[C@@]2(C)[C@@H](CC[C@@H]3[C@@H]2CC[C@]2(C)[C@@H](C(C)(C)O)C[C@@H]32)C1", "activation": "1.86%"}
{"smiles": "CCN1/C(=C/C(=S)Nc2ccccc2)Sc2ccccc21", "activation": "60.2% (active)"}
{"smiles": "O=C(NCCCn1ccnc1)Nc1ccc(Cl)cc1Cl", "activation": "69.2% (active)"}
{"smiles": "Cc1cccc(COc2ccccc2/C=N/Nc2ccc([N+](=O)[O-])cc2)c1", "activation": "50.4% (active)"}
{"smiles": "Cc1[nH]n(C(N)=S)c(=O)c1N=Nc1ccc(Cl)cc1Cl", "activation": "55.6% (active)"}
{"smiles": "O=C(Nc1cccc(Br)c1)c1ccc2snnc2c1", "activation": "106% (active)"}
{"smiles": "O=C(NC(=S)N1CCN(Cc2ccccc2)CC1)c1ccccc1", "activation": "2.61%"}
{"smiles": "COc1ccc(CNC(=O)CN(c2ccc(OC)c(Cl)c2)S(=O)(=O)c2ccc(C)cc2)cc1", "activation": "4.87%"}
{"smiles": "Cc1occc(=O)c1OCc1c(Cl)cccc1Cl", "activation": "2.86%"}
{"smiles": "CCOC(=O)Cc1csc(NC(=O)COc2ccc3c(C)cc(=O)oc3c2)n1", "activation": "59.9% (active)"}
{"smiles": "O=C1/C(=C/c2ccc3c(c2)OCO3)CCC/C1=C\\c1ccc2c(c1)OCO2", "activation": "72.7% (active)"}
{"smiles": "Cc1cccc(Nc2nc(-c3ccccc3)cs2)n1", "activation": "95.5% (active)"}
{"smiles": "Cc1ccsc1C(=O)OCC(=O)Nc1cccc(F)c1", "activation": "-0.75%"}
{"smiles": "C/C(=N\\NC(=O)CNc1cccc2ccccc12)c1ccc(Br)s1", "activation": "91.4% (active)"}
{"smiles": "CCOc1cc(/C=N/NC(=O)c2cc(-c3ccccc3)nc3ccccc23)ccc1O", "activation": "16.1%"}
{"smiles": "COc1ccccc1C(=O)Nc1ccccc1C(=O)Nc1ccccc1", "activation": "18.5%"}
{"smiles": "COc1ccc(Nc2ncnc3sc(C)cc23)cc1", "activation": "37%"}
{"smiles": "Cn1c(S(=O)(=O)O)nc2ccccc21", "activation": "3.28%"}
{"smiles": "FC(F)(F)C1CCCN(c2nsc3ccccc23)C1", "note": "(configuration not stated)", "activation": "16.6%"}
{"smiles": "O=C(O)c1cc(S(=O)(=O)NC2CCCc3ccccc32)ccc1O", "note": "(configuration not stated)", "activation": "-0.8%"}
{"smiles": "CCOc1ccc(C2c3[nH]c4ccccc4c3CCN2Cc2cccn2-c2ncccn2)cc1", "note": "(configuration not stated)", "activation": "26.3%"}
{"smiles": "O=C(CSc1nnc(SCc2ccc(F)cc2)s1)Nc1ccc(C(=O)O)cc1", "activation": "-0.59%"}
{"smiles": "Cc1cccc(N=Nc2c(O)[nH]c3ccc(F)cc23)c1", "activation": "93% (active)"}
{"smiles": "CSc1ncccc1C(=O)Nc1ccc2c(c1)OCO2", "activation": "32.3%"}
{"smiles": "Cc1ccc(S(=O)(=O)N(C)CC(=O)NCC(c2ccc(F)cc2)N2CCOCC2)cc1", "note": "(configuration not stated)", "activation": "-0.69%"}
{"smiles": "Nc1ccn(C2CC(O)C(CO)O2)c(=O)n1", "note": "(configuration not stated)", "activation": "-4.38%"}
{"smiles": "CCOC(=O)c1nnn(-c2nonc2-n2cccc2)c1CN1CCC(C(=O)OCC)CC1", "activation": "0.56%"}
{"smiles": "CCOC(=O)c1c(C)n(C)c2ccc(OC)c(NS(=O)(=O)CC)c12", "activation": "55.7% (active)"}
{"smiles": "CCC(CC)c1nnc(NC(=O)/C=C/c2ccco2)s1", "activation": "46.2%"}
{"smiles": "CCNCCC(=O)N1c2ccccc2Sc2ccc(NC(=O)OCC)cc21", "activation": "12.7%"}
{"smiles": "COc1ccc(C(=O)Nc2cccc(S(C)(=O)=O)c2)cc1", "activation": "67.2% (active)"}
{"smiles": "CC(C)N(Cc1nc(-c2ccc3c(c2)OCO3)no1)CC1CCC(=O)N1", "note": "(configuration not stated)", "activation": "16.6%"}
{"smiles": "Nc1ncc(CN2CCCC(C(=O)Nc3ccc(-c4ccco4)cc3)C2)cn1", "note": "(configuration not stated)", "activation": "5.9%"}
{"smiles": "COC(=O)c1sccc1NC(=O)c1ccc(Cl)cc1", "activation": "37.4%"}
{"smiles": "Cc1cc(C(=O)Nc2nnc(C3CC3)s2)c(C)s1", "activation": "23.6%"}
{"smiles": "COc1ccc(Cl)cc1NS(=O)(=O)c1cccc(C(=O)NCC2CCCO2)c1", "note": "(configuration not stated)", "activation": "-1.04%"}
{"smiles": "C/C(CC1CC(C)(C)OC1=O)=N/Nc1nc(-c2ccccc2)cs1", "note": "(configuration not stated)", "activation": "124% (active)"}
{"smiles": "O=C1C=C(c2ccc(Cl)cc2)C(=O)N1Nc1ccccc1", "activation": "-0.76%"}
{"smiles": "Cn1c(=O)c(C(=O)Nc2ncccn2)c(O)c2ccccc21", "activation": "66.7% (active)"}
{"smiles": "Cc1cc(Nc2ccc(Br)cc2F)n2ncnc2n1", "activation": "7.31%"}
{"smiles": "O=C(CN1C(=O)NC(Cc2c[nH]c3ccccc23)C1=O)Nc1ccccc1C(F)(F)F", "note": "(configuration not stated)", "activation": "-0.64%"}
